3CLpro inhibitor: SARS-CoV 3CLpro protease inhibition | P0C6X7 | recombinant SARS-CoV 3CLpro, quenched FRET peptide cleavage | inhibition, % at 6 µM | 290,000 compounds, 0.14% hits | AID 1706; in the data active means inhibition above about 12%
BoNT A protease: inhibitors of Botulinum neurotoxin A light chain protease; multiplex microsphere protease substrate cleavage, flow cytometry; inhibition, % at 10 µM; 360,000 compounds, 0.17% hits; AID 588499; further: plate controls were buffer without enzyme for full effect and enzyme alone for no effect
BoNT-F LC inh: blocks Botulinum neurotoxin F light chain protease | Multiplex microsphere protease cleavage assay, flow cytometry | AID 588497 | 360,000 compounds, 0.22% hits | inhibition, % at 10 µM; in the data active means inhibition above about 35%, passing the limit was not always enough; inconclusive means no clear call, values can overlap the other calls; further: plate controls were buffer without enzyme for full effect and enzyme alone for no effect
Autofluor counter: counter-screen for toxin protease inhibitors: compound fluorescence | compound autofluorescence counterscreen, microsphere flow cytometry; active compounds read high | AID 624483 | fluorescence intensity (concentration not given with the values) | 360,000 compounds, 3.1% hits; in the data active means fluorescence intensity above about 16000; inconclusive means no clear call, values can overlap the other calls
CCHF vOTU inh-1: CCHFV vOTU protease inhibition. Pep-AMC fluorescence. inhibition, % at 11.5 µM. 370,000 compounds, 0.55% hits; in the data active means inhibition above about 30%; further: 0% = vehicle wells with enzyme and 100% = no enzyme wells
Anthrax LF prot: inhibitors of Bacillus anthracis lethal factor protease | P15917 | inhibition, % at 10 µM | multiplex microsphere protease cleavage assay, LF | 360,000 compounds, 0.12% hits; further: plate controls were buffer without enzyme for full effect and enzyme alone for no effect
CCHF vOTU inh-2: CCHFV vOTU protease inhibition, confirmation | shares compounds with CCHF vOTU inh-1 | Recombinant CCHFV vOTU, Pep-AMC fluorescence | inhibition, % at 11.5 µM | 1,900 compounds, 17% hits; in the data active means inhibition above about 30%
Starred values were filed as active, the others as inactive; ? = inconclusive; nt = not tested or not shown. Compounds with a hit are over-represented: about 3.9% of the library has one in this group of screens. Unless noted, no stated cut-off is given here; in the data, active means inhibition above about 30%; inconclusive means no clear call, values can overlap the other calls; inactive means below that.

SMILES	3CLpro inhibitor	BoNT A protease	BoNT-F LC inh	Autofluor counter	CCHF vOTU inh-1	Anthrax LF prot	CCHF vOTU inh-2
O=C(Cn1nc(-c2ccccc2)ccc1=O)NCCc1ccc(F)cc1	nt	nt	nt	nt	2	nt	nt
CC(C)(C)N(Cc1cn(Cc2ccccc2)nn1)S(=O)(=O)c1ccc(N2CCCCC2)cc1Br	nt	nt	nt	nt	11	nt	nt
C=CC[C@@H](CC(=O)N(CCO)Cc1ccccc1)C(=O)NC[C@H](OC(=O)[C@@H](CC=C)CC(=O)OC(C)(C)C)c1ccccc1	nt	0	5	2855	37*	2	11
Cn1c(SCc2ccc(Cl)cc2Cl)nc(C(F)(F)F)cc1=O	2	1	-1	10747	-16	-4	nt
C(=N/N1CCN(c2ccccc2)CC1)/c1ccco1	nt	nt	nt	nt	0	nt	nt
CCCCC[C@H](C)N1C[C@@H](COCc2ccccc2)Oc2cc(N3CCC[C@H]3C(N)=O)ccc2S1(=O)=O	nt	-1	-5	4194	35*	5	2
CC(C)Oc1ccc(CN2CCC2(C)C(=O)Nc2ccc3c(c2)OCO3)cc1 (centres undefined)	nt	-1	-9	3702	34*	-3	-10
O=C(CSc1nccc2ccccc12)N1CCN(c2ccccn2)CC1	2	0	-5	5576	65*	3	-10
O=S1(=O)c2ccc(Br)cc2OC[C@@H](c2ccccc2)N1Cc1cn(Cc2ccccc2)nn1	nt	nt	nt	nt	-6	nt	nt
COc1ccccc1NS(=O)(=O)c1ccc(N/N=C/c2ccccc2OCC(=O)O)c([N+](=O)[O-])c1	5	0	0	3939	30*	-2	14
CCOC(=O)C1CCCN(C(=O)c2ccc(-c3ccccc3Cl)o2)C1 (centres undefined)	nt	nt	nt	nt	13	nt	nt
CCn1c(C)cc(/C=C2/NC(=O)N(CC(=O)Nc3cccc(C)c3)C2=O)c1C	2	0	-7	10929	31*	-2	3
COc1ccccc1C(=O)NC1CCCCN(Cc2ccc(OC(F)(F)F)cc2)C1=O (centres undefined)	nt	nt	nt	nt	19	nt	nt
C[C@@H]1CN([C@@H](C)CO)C(=O)CCCn2cc(nn2)CO[C@H]1CN(C)C(=O)c1ccc(N2CCN(C)CC2)cc1	nt	nt	nt	nt	-2	nt	nt
CCOC(=O)C(=CNc1cc(C)nn1-c1ccc(C)cc1)C(=O)OCC	0	0	-4	2330	30*	2	-11
O=C(O)c1cc(N2N=C(C(F)(F)F)/C(=C/C=C/c3ccco3)C2=O)ccc1Cl	6	2	20	4197	63*	2	44*
CCOc1ccc(C(=O)C(C)OC(=O)C2CCN(c3ccc(C(F)(F)F)cn3)CC2)cc1 (centres undefined)	nt	4	4	6364	35*	2	10
O=c1[nH]c(CN2CCc3ccccc3C2)nc2ccccc12	4	0	2	4535	44*	-7	12
O=C(O)/C=C/c1ccc(S(=O)(=O)Nc2ccc3[nH]c(=O)[nH]c3c2)cc1	-8	-4	3	3262	33*	-8	-4
CCc1nnc(N/N=C/c2ccc(-c3ccc([N+](=O)[O-])cc3)o2)n1N	4	8	-3	2722	65*	4	4
Cc1ccc(N/C=C2/Sc3ccccc3NC2=O)cc1	9	-2	-6	2545	31*	-2	-9
O=C(CN(CCc1ccccc1)S(=O)(=O)c1ccc(Cl)s1)N1CCOCC1	nt	nt	nt	nt	1	nt	nt
COc1ccc2c(c1)CO[C@H]([C@H](O)COC(C)=O)[C@H]2/C=C/c1ccccc1	nt	nt	nt	nt	-2	nt	nt
CC(O)C(NS(=O)(=O)c1ccc(Cl)cc1)C(=O)OCC(=O)c1c[nH]c2ccccc12 (centres undefined)	6	0	0	4278	-5	-2	nt
COC(=O)[C@]12C[C@H](CC(=O)NCCCCc3ccccc3)C(=O)N(Cc3ccccc3)C1=C[C@H](C(C)(C)C)O[C@@H]2C	nt	nt	nt	nt	20	nt	nt
SMILES	3CLpro inhibitor	BoNT A protease	BoNT-F LC inh	Autofluor counter	CCHF vOTU inh-1	Anthrax LF prot	CCHF vOTU inh-2
O=C(N[C@H](C(=O)N1CCC[C@H]1C(=O)NC1CCCC1)c1ccccc1)c1ccc(Cl)c(Cl)c1	nt	nt	nt	nt	-5	nt	nt
Cc1oc(-c2ccc(Cl)cc2)nc1CS(=O)CC(=O)N1CCC2(CC1)OCCO2 (centres undefined)	-1	0	-3	?	-3	-18	nt
Cc1nc2ccccc2cc1C(=O)N/N=C/c1ccco1	9	0	-8	2561	-12	-4	nt
Cc1cc(C)cc(NC(=O)CSc2nnc(-c3ccncc3)o2)c1	nt	3	3	5448	9	2	nt
O=C(NCc1ccccc1)[C@@H]1CCCN1C(=O)[C@H]1CCCN1C(=O)c1cccs1	nt	nt	nt	nt	1	nt	nt
O=C(c1cc(Cl)ccc1F)N1CCCC(c2nc(-c3cccs3)no2)C1 (centres undefined)	nt	nt	nt	nt	-1	nt	nt
CCCCc1c(-c2ccccc2F)ncn1CCc1ccccc1OC	nt	0	-1	6170	37*	4	7
Cc1cccnc1NC(=O)Nc1ccccc1	3	-1	-4	5425	-8	-10	nt
O=C(O)c1cc(O)c2c(c1)[C@H]([C@H]1c3cc(C(=O)O)cc(O)c3C(=O)c3c(O[C@@H]4O[C@H](CO)[C@@H](O)[C@H](O)[C@H]4O)cccc31)c1cccc(OC3O[C@H](CO)[C@@H](O)[C@H](O)[C@H]3O)c1C2=O (some centres undefined)	nt	-6	-9	4861	118*	-10	107*
COc1ccccc1/C=C1\SC(=S)N(NS(=O)(=O)c2ccc(C)cc2)C1=O	4	-2	-6	3813	36*	-3	1
CC1CCCCN1C(=O)c1ccc(S(=O)(=O)N2CCCCC2C)cc1 (centres undefined)	-1	-1	3	3000	5	2	nt
COC(=O)c1cccc(Cn2ccc3ccc(-c4ccc5ccn(C(=O)C6CC6)c5c4)cc32)c1	nt	nt	nt	nt	6	nt	nt
Cc1cc(/C=C2\C(=O)NC(=O)N(C)C2=O)c(C)n1-c1ccc2c(c1)OCO2	1	1	5	3513	34*	0	-26
O=S(=O)(NCC(c1ccco1)N1CCc2ccccc2C1)c1ccc(F)cc1 (centres undefined)	nt	-1	-2	?	-4	1	nt
CCNC(=S)NNC(=O)CSc1nnc(-c2ccccc2)n1-c1ccc(Cl)cc1	nt	nt	nt	nt	-1	nt	nt
O=C(Nc1cc(Cl)ccc1F)C1CCCN(c2nnc(-n3cccc3)s2)C1 (centres undefined)	nt	nt	nt	nt	6	nt	nt
C[C@@H]1CN([C@@H](C)CO)C(=O)CCCn2nncc2CO[C@H]1CN(C)C(=O)Nc1ccccc1C(F)(F)F	nt	0	-4	3771	30*	-5	-20
COC(=O)[C@]12C[C@H](CC(=O)N3CCSCC3)C(=O)N(Cc3ccco3)C1=C[C@H](C(C)(C)C)O[C@@H]2C	nt	nt	nt	nt	6	nt	nt
CC(=O)Nc1ccc(S(=O)(=O)Nc2ccccc2C(=O)N2CCCC2)cc1	-3	0	13	3651	30*	-10	-6
Cc1ccc(/C=N/n2c(-c3cccnc3)n[nH]c2=S)s1	7	1	1	1954	34*	3	-1
C=CCn1c(SCc2c(Cl)cccc2Cl)nnc1-c1cccc(C)c1	nt	nt	nt	nt	2	nt	nt
O=C(OCCN1CCN(C2CN(Cc3cn(Cc4ccccc4Cl)nn3)S(=O)(=O)C2)CC1)c1cc2ccccc2o1 (centres undefined)	nt	nt	nt	nt	-5	nt	nt
Cc1ccc(CNC(=O)[C@@H](Cc2ccccc2)NC(=O)[C@H]2O[C@@H](n3ccc(N)nc3=O)[C@H](O)[C@@H]2O)o1	nt	nt	nt	nt	1	nt	nt
CCC(COC)Oc1cc(NCc2ccccc2)c2ncn(C(C)C)c2c1 (centres undefined)	nt	0	-7	3744	70*	-1	69*
Nc1c(C(=O)NCc2ccccc2)c2nc3ccccc3nc2n1CCCN1CCOCC1	-2	12	-3	2172	-55	3	nt
CCOC(=O)c1sc(NC(=O)Nc2cccc(Cl)c2)cc1C	-1	2	6	11211	30*	2	0
CCCc1ccc(Oc2cn[nH]c2-c2ccc(O)c(C)c2O)cc1	0	-1	-1	5402	36*	2	-9

Source: PubChem (several laboratories)
